Assay outcomes: PubChem BioAssay, National Center for Advancing Translational Sciences (NCATS)
Most compounds without a hit are left out; they make up all but 5.3% or so of the library.
KDM4E inh – blocks human JMJD2E demethylase activity; B2RXH2; JMJD2E catalytic domain, FDH-coupled NADH fluorescence (FDH is formaldehyde dehydrogenase); AID 2147; 230,000 compounds, 1.6% hits; Potency, µM (doses to about 57.1 µM), for the others: at the top dose activity change, negative = inhibition, usual class: inhibitors; active means well fitted inhibition curve with a large enough effect, not every such curve was filed as active; inconclusive means small, poorly fitted or top-dose-only effect, or another doubt; inactive means no such curve, though single readings can be large or run the other way;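 further: potency means the concentration at half of the fitted maximal effect; 0% = wells with enzyme and -100% = buffer wells without enzyme; nearly all actives have a fitted effect of over 50% in size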
Target sequence (B2RXH2 1-337 limits assumed): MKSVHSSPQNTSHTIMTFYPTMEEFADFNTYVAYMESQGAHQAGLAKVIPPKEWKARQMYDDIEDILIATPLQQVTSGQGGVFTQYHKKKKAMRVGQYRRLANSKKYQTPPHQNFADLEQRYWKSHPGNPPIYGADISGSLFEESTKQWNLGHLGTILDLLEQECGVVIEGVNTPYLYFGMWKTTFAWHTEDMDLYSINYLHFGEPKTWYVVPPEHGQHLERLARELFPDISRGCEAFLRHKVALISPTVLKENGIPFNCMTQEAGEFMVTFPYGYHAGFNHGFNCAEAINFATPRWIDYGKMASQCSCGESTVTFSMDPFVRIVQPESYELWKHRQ
Sfp PPTase inh – blocks B. subtilis Sfp PPTase activity. Q9F4F7. Biochemical Sfp PPTase activity, qHTS. Potency, µM, for the others: largest response in the series, negative = inhibition, hits mostly inhibitors. 310,000 compounds, 3.5% hits. AID 1490;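 further: the enzyme is Sfp with the accession as filed and its product quenches rhodamine fluorescence; potency means the concentration at half of the fitted maximal effect; 0% = enzyme reaction without inhibitor and -100% = no enzyme wells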
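With Hepes-Na pH 7.6 buffer containing 10 mM MgCl2, Sfp (15 nM) modified BHQ-2-YbbR (12.5 uM) using rhodamine-CoA (5 uM). Two reads 30 minutes apart at 525/598 nm yielded each well's rate.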
Tau FP inhib – blocks human tau fibril formation measured by polarization; P10636; K18 P301L tau heparin fibrillization, Alexa594 FP, 6 h; Potency, µM (top dose mostly 57.7 µM), for the others: at the highest dose activity, negative = inhibition, hits mostly inhibitors; 280,000 compounds, 0.39% hits; further: potency means the concentration at half of the fitted maximal effect; nearly all actives have a fitted effect of over 55% in size
Target sequence (P10636 561-689 P618L limits assumed): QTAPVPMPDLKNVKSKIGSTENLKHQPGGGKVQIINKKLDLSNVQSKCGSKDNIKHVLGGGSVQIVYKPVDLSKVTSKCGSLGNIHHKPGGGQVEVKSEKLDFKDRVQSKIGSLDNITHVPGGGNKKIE
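Read-out: fluorescence polarization of Alexa 594-labeled tau (0.24 uM), 555 nm excitation, 632 nm emission. Mixtures held 15 uM unlabeled K18 P301L, compound and 20 uM heparin, pH 7 acetate buffer, incubated 6 hr at 37 C.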
Coupling enz – counter-screen for Giardia aldolase inhibitors: coupling enzyme system; coupling enzyme system counterscreen, AmpLite Red fluorescence; activity change, negative = inhibition, % at 58.2 µM, hits read low; 290,000 compounds, 0.67% hits; in the data active means activity change below about -30%
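Fluorescence at 525 nm excitation and 598 nm emission measured inhibition of the coupled detection system without aldolase. Compounds (at 57.5 uM final) were preincubated 10 min at room temperature with coupling enzyme reagent before a 20 min substrate/AmpLite Red step.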
Tau fluor counter – counter-screen for tau fibril formation inhibitors. tau K18 P301L Alexa594 fluorescence, heparin fibrillization. Potency, µM (doses to about 57.7 µM), without a hit: top-dose activity change, negative = decrease. 280,000 compounds, 0.93% hits; further: potency means the concentration at half of the fitted maximal effect; nearly all actives have a fitted effect of over 55% in size
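Human tau K18 P301L (15 uM unlabeled, 0.24 uM Alexa 594-labeled) in 100 mM sodium acetate pH 7 with 20 uM heparin, 6 hr at 37 C. ThT 30 uM added, 1 hr ambient; Alexa 594 FP and total fluorescence read at 555/632 nm.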
Tau fibril ThT – inhibitors of human tau fibril formation, thioflavin T binding | P10636 | recombinant tau K18 P301L, heparin-induced fibrillization, ThT fluorescence | Potency, µM (titrated, usually from 57.4 µM), for inactives: at the top dose activity, negative = inhibition, most hits filed as inhibitors | 270,000 compounds, 2.1% hits | AID 1460; further: potency means the concentration at half of the fitted maximal effect; nearly all actives have a fitted effect of over 55% in size
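Fibril formation assay: tau K18 P301L at 15 uM with trace Alexa 594 label, heparin inducer 20 uM, pH 7 sodium acetate buffer, 37 C for 6 hr; endpoint ThT signal.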
Active calls of the source: *; ? = inconclusive; nt = not tested or not shown; [ ] = remark or other dose. Unless noted, the call rests on the fitted dose curve; in most records, active means well fitted curve in the direction sought with a large enough effect; inconclusive means small, poorly fitted or top-dose-only effect, or another doubt; inactive means no such curve, though single readings can be large; an effect the other way counts as inactive or inconclusive. Unless noted, on the % scale 0 is the no-effect control and ±100 the full control effect.

SMILES	KDM4E inh	Sfp PPTase inh	Tau FP inhib	Coupling enz	Tau fluor counter	Tau fibril ThT
Cc1ccc(C(=O)N2CCN(c3ccc(NC(=O)c4cc(C)cc(C)c4)cc3)CC2)cc1	nt	2%	nt	nt	nt	nt
COc1ccc(CN2C(=O)c3cccnc3C2Nc2cc(Cl)c(OC)cc2OC)cc1 (stereo not given)	16µM*	-27%	0%	-2	?	?
C=CCNC(=S)NNc1nc2sc3c(c2c(=O)[nH]1)CC(C)(C)OC3	nt	7.1µM*	nt	1	nt	nt
CCOc1cc(C#N)c(-n2nnc3c(sc4nc(C)cc(C)c43)c2=O)cc1OCC	nt	nt	-5%	nt	-11%	-3%
CC1=Nn2c(nnc2-c2ccco2)SC1	2%	56µM*	0%	-2	10%	19%
O=C1NC(=S)N/C1=C\c1cccc([N+](=O)[O-])c1	3%	56µM*	6%	4	-22%	?
CCN(CC)c1ccc(NC(=O)COc2ccccc2C#N)cc1S(=O)(=O)Nc1ccc(OC)cc1	3%	-16%	-3%	0	?	-10%
COc1ccc2[nH]cc(CCNc3ncncc3-c3ccoc3)c2c1	nt	9%	nt	-5	nt	nt
O=C(Nc1ccc(C(=O)O)cc1)/C(=C\c1ccco1)NC(=O)c1ccc(Br)o1	nt	50µM*	nt	2	nt	nt
O=C(CSc1ncnc2c(-c3ccc(Cl)cc3)nsc12)c1ccccc1	3%	12%	?	2	?	18µM*
CC(C)Cc1cc(C(=O)Nc2sc3c(c2C#N)CCC3)no1	51%	56µM*	8%	7	-27%	?
CCCCCCCCCCCCCCCCOC[C@H](COP(=O)([O-])OCC[N+](C)(C)C)OC(=O)CCCCCCCC(=O)O	nt	-19%	nt	18	nt	nt
O=C(c1ccc([N+](=O)[O-])cc1)n1nc(-c2ccccc2)nc1NCc1ccccc1	7%	-2%	-3%	-2	0%	-1%
C[C@]12CC[C@@H]3c4ccc(O)cc4CC[C@H]3[C@@H]1C[C@H](O)C2O (stereo not given in full)	nt	2%	nt	nt	nt	nt
Cc1ccc(CNC(=O)c2cc3c(=O)n(Cc4ccco4)ccc3nc2C)cc1	nt	nt	7%	nt	-3%	-4%
Cc1cc2nn(-c3ccc(Cl)cc3)nc2cc1N	nt	-19%	nt	1	nt	nt
Cn1cnnc1Sc1nc2ccccc2nc1NS(=O)(=O)c1ccccc1	?	1%	-4%	-8	7%	-1%
C=C(C(=O)c1ccccc1)C(C)C(=C)C(=O)c1ccccc1	11%	11%	-20%	9	-14%	28µM*
Oc1ccccc1C(=S)N1CCCC1	nt	50µM*	nt	3	nt	nt
CCN1C(=O)C(Cc2nc3ccccc3c(=O)n2-c2cccc(C)c2)c2ccccc21 (stereo not given)	nt	nt	5%	nt	-3%	-4%
CCOc1ccc2c(c1)C(C)=CC(C)(C)N2C(=O)Nc1ccccc1	?	?	?	-27	?	28µM*
O=Cc1ccc2ccc3cccnc3c2n1	nt	-26%	nt	-18	nt	nt
COc1ccccc1NS(=O)(=O)c1cc(NC(=O)c2cc[n+]([O-])cc2)ccc1N1CCCC1	?	11µM*	-2%	0	?	?
CCN(CC)S(=O)(=O)c1ccc(C(=O)NCCSc2c(-c3ccc(OC)cc3)[nH]c3ccccc23)cc1	nt	nt	3%	nt	4µM*[quencher]	-2%
O=C1S/C(=C\c2ccc(N3CCOCC3)o2)C(=O)N1c1ccccc1	?	4µM*	?	-43*	-24%	11µM*
SMILES	KDM4E inh	Sfp PPTase inh	Tau FP inhib	Coupling enz	Tau fluor counter	Tau fibril ThT
COc1cc(C(=O)n2nc(-c3ccco3)nc2NCc2ccc(Cl)cc2)cc(OC)c1OC	nt	nt	-11%	nt	-17%	-16%
Cc1cccc(OCCNc2cc(N3CCN(C)CC3)ccc2[N+](=O)[O-])c1	-5%	-10%	-12%	0	?	?
COc1ccc(/C=C2\C(=O)ON=C2c2ccccc2)cc1	nt	40µM*	nt	-1	nt	nt
Cc1cccc(/C=C2/Sc3ccc(C(=O)NCCN4CCCC4)cc3NC2=O)c1	nt	?	nt	1	nt	nt
Nc1ccc(Nc2ccccc2N)cc1	?	3%	?	-31*	14µM*[quencher]	16µM*
O=C1C(c2cc(=O)c3ccccc3[nH]2)=C(O)c2ccccc21	3%	-13%	10%	-19	-10%	4.5µM*
COc1cc2c(cc1OC)C(COc1ccccc1OC)N(C(C)=O)CC2 (stereo not given)	nt	0%	nt	1	nt	nt
Cc1cccc(N2CCN(C(=O)C3CCCN(S(=O)(=O)c4ccc5c(c4)oc(=O)n5C)C3)CC2)c1C (stereo not given)	nt	nt	-5%	nt	-15%	-12%
COc1ccc(C(CNC(=O)COc2ccc(Cl)c(C)c2)N2CCOCC2)cc1 (stereo not given)	nt	nt	7%	nt	-6%	-4%
N=C(N)SCc1nc2ccccc2c(=O)n1-c1ccccc1	?	50µM*	-1%	-14	-3%	?
CC(C)CC(=O)Nc1nc2ccc(S(C)(=O)=O)cc2s1	-2%	20µM*	2%	1	2%	-3%
COc1ccc(OC)c(NC(=O)c2c(C)oc3ncnc(N4CCOCC4)c23)c1	nt	nt	4%	nt	-6%	-8%
CCOC(=O)c1cccc(NC(=O)CN2C(=O)c3ccccc3Sc3ncccc32)c1	nt	nt	1%	nt	-15%	-7%
NC1=NC(=O)/C(=C\c2ccco2)S1	22µM*	35µM*	?	-19	?	18µM*
Cc1noc(C)c1-c1ccc2ncnc(NCc3cccn3C)c2c1	nt	-10%	nt	4	nt	nt
NC(=O)NC(=O)CC1S/C(=N/N=C/c2ccccc2)NC1=O (stereo not given)	8%	23%	-4%	-2	7%	2%
Cc1ccc(/C=C2\SC(=S)N(CC3CCCO3)C2=O)o1 (stereo not given)	?	10µM*	?	-22	-24%	16µM*
C/C(=N\Nc1ccc(C(=O)O)cc1)c1ccc2c(c1)Nc1ccccc1S2	?	-21%	-10%	2	13µM*[quencher]	3.5µM*
Cc1nnc2sc(-c3ccccn3)nn12	-2%	10%	4%	2	2%	0%
Cc1cccc(NS(=O)(=O)c2cc(NC(=O)CC(=O)c3ccc([N+](=O)[O-])cc3)ccc2C)c1	-12%	-13%	-6%	-1	7.9µM*[quencher]	?
Cc1c(Cc2ccc3c(c2)OCO3)sc(NC(=O)C(C)(C)C)c1C#N	1%	6%	-12%	-1	-8%	-17%
COc1cc(OC)c(NC(=O)c2c(C)nn(-c3ccc(C)cc3)c2-n2cccc2)cc1Cl	nt	nt	-7%	nt	-19%	-3%
COc1cc(OC)c(NC(=O)NCc2cccn2Cc2ccccc2)cc1Cl	nt	nt	-11%	nt	14µM*[quencher]	-17%
